# According to the supplement of paper PMC10849652:
# About 8,800 targets were measured; listed, in parts, are those with a hit and a random draw of the rest. About 0.5% of all pairs of compound and target were hits. Values without a mark were called inactive.
# Compound: NCC(=O)Nc1ccc(-n2nc(C(F)(F)F)cc2-c2ccc3c(ccc4ccccc43)c2)cc1
# Experiment: log2 fold change, soluble protein after heating vs DMSO (PISA); higher = thermal stabilisation; K562 lysate, 10 uM; active = over 0.2 and 3.5 SD of the protein, either way, in both replicates (recomputed)
# Procedure, shortened: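 Quantification was by TMTpro 16plex LC-MS/MS with equalised channel sums, applied to the supernatant after 21,000xg for 90 min. Samples were crude K562 extract at 1 mg/mL protein in PBS pH 7.4 with 1 mM MgCl2, treated with 10 μM compound for 30 min, heated for 3 min across 48°C-58°C, pooled and brought to 0.5% NP-40 at 4°C. Values are log-two fold changes in thermal stability relative to solvent controls, from duplicates.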
# UniProt Q5XPI4, sequence (Q5XPI4 whole entry, looked up): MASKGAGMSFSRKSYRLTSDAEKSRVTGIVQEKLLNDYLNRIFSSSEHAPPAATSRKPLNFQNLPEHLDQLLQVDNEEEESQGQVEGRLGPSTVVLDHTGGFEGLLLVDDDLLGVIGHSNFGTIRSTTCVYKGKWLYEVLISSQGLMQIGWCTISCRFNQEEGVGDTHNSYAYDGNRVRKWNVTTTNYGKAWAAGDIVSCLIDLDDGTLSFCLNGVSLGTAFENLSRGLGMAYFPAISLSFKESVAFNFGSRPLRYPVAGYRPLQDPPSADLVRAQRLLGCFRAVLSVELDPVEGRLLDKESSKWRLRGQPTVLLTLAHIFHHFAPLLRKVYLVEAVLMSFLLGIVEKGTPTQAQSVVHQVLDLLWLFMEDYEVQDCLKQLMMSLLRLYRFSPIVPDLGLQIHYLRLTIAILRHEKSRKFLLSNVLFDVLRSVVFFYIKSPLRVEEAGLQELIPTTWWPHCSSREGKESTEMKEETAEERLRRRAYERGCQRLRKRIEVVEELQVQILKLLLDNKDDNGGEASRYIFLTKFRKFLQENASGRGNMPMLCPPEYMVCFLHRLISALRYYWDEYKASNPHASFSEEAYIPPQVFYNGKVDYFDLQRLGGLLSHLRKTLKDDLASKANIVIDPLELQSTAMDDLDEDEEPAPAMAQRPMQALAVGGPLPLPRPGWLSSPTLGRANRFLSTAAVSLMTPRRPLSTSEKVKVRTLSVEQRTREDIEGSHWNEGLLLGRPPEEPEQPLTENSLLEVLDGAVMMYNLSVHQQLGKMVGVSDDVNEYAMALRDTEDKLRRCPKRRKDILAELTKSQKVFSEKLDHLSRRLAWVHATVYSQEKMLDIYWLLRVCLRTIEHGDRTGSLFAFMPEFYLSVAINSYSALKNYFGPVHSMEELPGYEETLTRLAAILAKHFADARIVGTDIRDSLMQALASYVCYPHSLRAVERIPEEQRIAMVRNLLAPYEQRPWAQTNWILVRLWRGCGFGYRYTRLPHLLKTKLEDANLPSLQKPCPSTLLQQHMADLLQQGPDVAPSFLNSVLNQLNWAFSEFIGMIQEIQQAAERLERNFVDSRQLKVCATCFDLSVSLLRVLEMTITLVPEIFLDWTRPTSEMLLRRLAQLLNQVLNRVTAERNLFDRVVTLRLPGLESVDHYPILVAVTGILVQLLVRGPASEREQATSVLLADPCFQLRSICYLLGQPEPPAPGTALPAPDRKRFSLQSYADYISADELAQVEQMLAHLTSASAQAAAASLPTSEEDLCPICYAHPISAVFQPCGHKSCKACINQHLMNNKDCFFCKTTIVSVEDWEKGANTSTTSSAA
# UniProt Q92878, sequence (Q92878 whole entry, looked up): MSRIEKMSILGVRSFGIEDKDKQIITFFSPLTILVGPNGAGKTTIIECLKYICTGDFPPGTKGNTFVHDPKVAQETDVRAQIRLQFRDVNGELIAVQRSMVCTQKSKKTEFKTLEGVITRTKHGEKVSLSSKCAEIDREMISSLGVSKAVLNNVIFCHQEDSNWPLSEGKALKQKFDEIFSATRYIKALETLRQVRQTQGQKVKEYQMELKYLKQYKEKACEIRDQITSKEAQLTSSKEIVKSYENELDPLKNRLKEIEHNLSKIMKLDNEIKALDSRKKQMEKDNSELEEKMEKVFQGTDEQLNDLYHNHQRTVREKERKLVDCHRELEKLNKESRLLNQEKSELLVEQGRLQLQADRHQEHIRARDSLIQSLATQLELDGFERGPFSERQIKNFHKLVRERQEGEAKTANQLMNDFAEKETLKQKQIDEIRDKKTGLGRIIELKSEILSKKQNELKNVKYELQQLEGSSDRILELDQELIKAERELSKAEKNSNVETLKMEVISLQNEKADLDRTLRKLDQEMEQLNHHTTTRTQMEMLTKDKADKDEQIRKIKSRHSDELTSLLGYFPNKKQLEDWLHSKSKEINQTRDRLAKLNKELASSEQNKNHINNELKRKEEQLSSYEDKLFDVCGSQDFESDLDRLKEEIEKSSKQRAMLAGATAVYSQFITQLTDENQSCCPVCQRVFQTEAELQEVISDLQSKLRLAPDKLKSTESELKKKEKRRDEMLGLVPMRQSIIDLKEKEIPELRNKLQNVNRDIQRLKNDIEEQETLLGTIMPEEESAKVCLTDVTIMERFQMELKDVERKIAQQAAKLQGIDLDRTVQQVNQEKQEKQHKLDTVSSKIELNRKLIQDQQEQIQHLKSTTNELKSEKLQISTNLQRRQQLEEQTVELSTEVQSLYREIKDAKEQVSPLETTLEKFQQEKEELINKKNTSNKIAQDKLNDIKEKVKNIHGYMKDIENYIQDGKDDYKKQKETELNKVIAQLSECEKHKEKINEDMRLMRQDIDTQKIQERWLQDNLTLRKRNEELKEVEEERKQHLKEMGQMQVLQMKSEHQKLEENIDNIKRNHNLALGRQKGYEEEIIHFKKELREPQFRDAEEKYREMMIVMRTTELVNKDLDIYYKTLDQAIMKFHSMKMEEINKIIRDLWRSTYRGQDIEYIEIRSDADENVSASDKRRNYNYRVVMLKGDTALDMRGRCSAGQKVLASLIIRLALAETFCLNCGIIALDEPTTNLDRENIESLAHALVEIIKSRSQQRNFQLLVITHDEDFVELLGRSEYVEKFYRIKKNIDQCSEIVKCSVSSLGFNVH
# UniProt Q8IYW5, sequence (Q8IYW5 whole entry, looked up): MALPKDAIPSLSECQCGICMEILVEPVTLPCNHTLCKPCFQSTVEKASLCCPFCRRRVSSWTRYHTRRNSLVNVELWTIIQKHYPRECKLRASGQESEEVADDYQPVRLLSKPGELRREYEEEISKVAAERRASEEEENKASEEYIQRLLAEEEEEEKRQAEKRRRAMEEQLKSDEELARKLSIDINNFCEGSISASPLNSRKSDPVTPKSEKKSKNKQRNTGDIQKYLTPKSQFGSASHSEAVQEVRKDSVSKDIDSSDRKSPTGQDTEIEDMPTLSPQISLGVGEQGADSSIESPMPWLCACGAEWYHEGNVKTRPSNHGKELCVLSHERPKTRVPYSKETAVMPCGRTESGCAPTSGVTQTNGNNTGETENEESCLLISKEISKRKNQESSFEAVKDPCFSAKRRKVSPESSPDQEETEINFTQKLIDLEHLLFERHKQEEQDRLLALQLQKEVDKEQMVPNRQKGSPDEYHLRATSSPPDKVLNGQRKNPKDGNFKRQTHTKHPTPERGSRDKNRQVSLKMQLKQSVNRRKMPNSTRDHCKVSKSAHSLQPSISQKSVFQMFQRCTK
# UniProt P51159, sequence (P51159 whole entry, looked up): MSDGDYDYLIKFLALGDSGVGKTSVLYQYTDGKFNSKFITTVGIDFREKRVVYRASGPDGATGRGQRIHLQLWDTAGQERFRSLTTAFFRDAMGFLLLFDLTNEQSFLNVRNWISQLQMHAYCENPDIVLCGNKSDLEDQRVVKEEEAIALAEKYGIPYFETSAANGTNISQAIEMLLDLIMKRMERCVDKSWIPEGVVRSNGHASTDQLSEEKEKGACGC
# UniProt Q8N122, sequence (Q8N122 whole entry, looked up): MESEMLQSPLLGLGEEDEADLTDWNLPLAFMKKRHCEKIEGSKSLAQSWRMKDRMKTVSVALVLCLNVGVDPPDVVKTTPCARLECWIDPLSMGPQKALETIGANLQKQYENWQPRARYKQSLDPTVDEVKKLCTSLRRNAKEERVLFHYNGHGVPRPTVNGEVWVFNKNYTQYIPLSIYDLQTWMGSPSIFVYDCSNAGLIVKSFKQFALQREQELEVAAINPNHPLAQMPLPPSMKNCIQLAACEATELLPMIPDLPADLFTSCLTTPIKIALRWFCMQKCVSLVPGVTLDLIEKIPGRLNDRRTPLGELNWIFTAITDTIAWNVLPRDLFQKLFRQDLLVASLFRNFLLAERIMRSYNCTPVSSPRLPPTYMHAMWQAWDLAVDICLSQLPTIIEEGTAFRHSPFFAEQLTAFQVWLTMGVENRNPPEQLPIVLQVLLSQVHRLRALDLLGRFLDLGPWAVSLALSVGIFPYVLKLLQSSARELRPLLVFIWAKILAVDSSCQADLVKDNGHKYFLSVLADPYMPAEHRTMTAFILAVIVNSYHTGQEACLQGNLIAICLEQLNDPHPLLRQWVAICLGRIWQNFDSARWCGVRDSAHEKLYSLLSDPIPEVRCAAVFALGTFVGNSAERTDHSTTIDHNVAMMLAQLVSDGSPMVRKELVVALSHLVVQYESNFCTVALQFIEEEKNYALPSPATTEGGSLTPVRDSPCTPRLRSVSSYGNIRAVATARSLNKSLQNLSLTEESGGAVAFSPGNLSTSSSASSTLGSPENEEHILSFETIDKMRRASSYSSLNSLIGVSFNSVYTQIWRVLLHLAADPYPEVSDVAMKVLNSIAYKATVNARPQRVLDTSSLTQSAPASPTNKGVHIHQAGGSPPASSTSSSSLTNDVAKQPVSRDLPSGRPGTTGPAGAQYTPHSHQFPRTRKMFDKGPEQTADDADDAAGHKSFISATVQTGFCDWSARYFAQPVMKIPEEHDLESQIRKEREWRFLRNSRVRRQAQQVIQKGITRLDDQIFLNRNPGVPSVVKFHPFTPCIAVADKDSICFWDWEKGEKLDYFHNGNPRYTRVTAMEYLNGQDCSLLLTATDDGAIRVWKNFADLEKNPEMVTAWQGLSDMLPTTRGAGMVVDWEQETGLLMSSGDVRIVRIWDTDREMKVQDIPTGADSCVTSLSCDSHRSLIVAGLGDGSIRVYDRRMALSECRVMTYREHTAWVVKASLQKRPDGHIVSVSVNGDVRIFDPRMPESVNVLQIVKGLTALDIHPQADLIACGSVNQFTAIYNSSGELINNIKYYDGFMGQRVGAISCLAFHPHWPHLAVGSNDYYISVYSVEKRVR
# UniProt Q8TC12, sequence (Q8TC12 whole entry, looked up): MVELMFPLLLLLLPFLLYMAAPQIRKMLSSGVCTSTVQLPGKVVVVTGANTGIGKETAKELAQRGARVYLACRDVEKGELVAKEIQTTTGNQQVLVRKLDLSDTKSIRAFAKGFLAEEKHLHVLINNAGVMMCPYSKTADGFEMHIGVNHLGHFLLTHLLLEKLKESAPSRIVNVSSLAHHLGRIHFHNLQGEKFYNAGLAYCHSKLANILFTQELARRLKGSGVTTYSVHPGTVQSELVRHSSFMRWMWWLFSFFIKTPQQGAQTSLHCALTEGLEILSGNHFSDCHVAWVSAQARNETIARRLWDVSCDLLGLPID
row,Target,log2 fold change
1,RFC3 (UniProt P40938),-0.01
2,RNF2 (UniProt Q99496),-0.015
3,RAB6D (UniProt Q53S08),-0.012
4,RDH11 (UniProt Q8TC12),0.008
5,RPS6KA1 (UniProt Q15418),0.014
6,RPS29 (UniProt P62273),-0.105
7,RAD50 isoform 2 (UniProt Q92878),-0.005
8,RAB27A (UniProt P51159),-0.033
9,RDH14 (UniProt Q9HBH5),-0.072
10,RANBP6 (UniProt O60518),0.013
11,SEC61G (UniProt P60059),-0.047
12,"RNF213, A0A0A0MTC1",0.022
13,RNF123 (UniProt Q5XPI4),0.014
14,RCOR3 isoform 3 (UniProt Q9P2K3),-0.044
15,RETSAT (UniProt Q6NUM9),-0.087
16,RDH10 (UniProt Q8IZV5),-0.038
17,RNF168 (UniProt Q8IYW5),0.056
18,SEH1L isoform 1 (UniProt Q96EE3),0.056
19,RINT1 (UniProt Q6NUQ1),0.078
20,RIC1 (UniProt Q4ADV7),-0.053
21,SDHA (UniProt P31040),0.007
22,RPTOR (UniProt Q8N122),0.002
23,SELENOK (UniProt Q9Y6D0),-0.192
